HepG2 viability: kills HepG2 cells in TGF-b inhibitor counter-screen; HepG2 CAGA-GFP viability, ATP luminescence, 18 h; 0.76% of 410,000 active; Potency, µM (top dose mostly 46.1 µM), without a hit: at the highest dose activity change, negative = cytotoxicity, actives largely listed as cytotoxic; AID 588856
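HepG2 CAGA-GFP cells (1000/well, DMEM with 1% FBS) received compound, then TGF-beta at 500 pg/mL final, and were incubated 18 hours at 37 degrees C. Viability was read by CellTiter-Glo luminescence. Media-only wells were set as complete cell-killing and DMSO as no toxicity.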
ATXN viability: viability counter-screen for ATXN expression inhibitors | Potency, µM (highest dose often 56.7 µM), usual class: cytotoxic | 0.49% of 400,000 active | S2 cells (HEK-293 line with an ATXN2-luciferase reporter) viability, CellTiter-Fluor protease fluorescence, 24 h; note: nearly all actives have a fitted effect of over 40% in size
TGFb SMAD3 inh: inhibitors of TGF-b signaling; HepG2 CAGA-GFP TGF-b/SMAD3 reporter, GFP fluorescence, 18 h; TGF-beta stimulated, 500 pg/mL final; 1.2% of 410,000 active; Potency, µM (doses to about 46.1 µM), without a hit: at the highest dose activity, negative = inhibition, actives largely listed as inhibitors; note: % is set by controls: 0 for no effect and ±100 for the full control effect; nearly all actives have a fitted effect of over 65% in size
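HEPG2 CAGA-GFP reporter cells (1000/well, DMEM with 1% FBS) received compounds, then recombinant TGF-beta at 500 pg/mL final for 18 hours at 37 degrees C. Per-cell GFP summed per well was normalised to unstimulated and stimulated DMSO controls before curve fitting.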
TDP1 cell noCPT: qHTS for Inhibitors of human tyrosyl-DNA phosphodiesterase 1 (TDP1): qHTS in cells in absence of CPT; DT40 Tdp1-/- hTDP1 cells, no CPT, ATP luminescence, 48 h; Potency, µM (top dose mostly 46.2 µM), without a hit: at the top dose activity change, negative = growth inhibition, hits mostly inhibitors; 15% of 420,000 active; AID 686978, 2013; note: % is set by controls: 0 for no effect and ±100 for the full control effect; nearly all actives have a fitted effect of over 55% in size
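Growth of hTDP1-complemented DT40 Tdp1-knockout cells is measured by ATP luminescence after at least 48 hr compound exposure at 37 °C, with DMSO substituting for the 20 nM CPT used in the parallel screen.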
ATXN2 expr inh: ATXN2 expression inhibition; HEK-293 ATXN2-luciferase reporter, luminescence, 24 h; Potency, µM (series often up to 57 µM), without a hit: at the highest dose activity change, negative = inhibition, usual class: inhibitors; 0.72% of 360,000 active; note: % is set by controls: 0 for no effect and ±100 for the full control effect; nearly all actives have a fitted effect of over 55% in size
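qHTS (up to 57 uM final) was run with 24 h compound exposure of reporter cells at 37 °C. Each well was multiplexed: SteadyGlo luminescence measured ATXN2-luciferase expression after a fluorogenic Gly-Phe-AFC viability readout (25 uM final).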
TDP1 cell CPT: DT40-hTDP1 cell growth loss with CPT. chicken DT40 Tdp1-/-;hTDP1 cells + 20 nM CPT, ATP luminescence, 48 h. Potency, µM (series often up to 46.2 µM), for inactives: at the top dose activity change, negative = growth inhibition, usual class: inhibitors. 12% of 420,000 active; note: % is set by controls: 0 for no effect and ±100 for the full control effect; nearly all actives have a fitted effect of over 55% in size
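Cell growth measured by CellTiter-Glo luminescence after a minimum 48 h, 37 C compound exposure with 20 nM CPT in Tdp1-knockout DT40 cells stably expressing hTDP1, seeded 400/well; qHTS titration format.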
The depositor's hits bear a star; i = inactive; ? = inconclusive; · = no result given; ! = a repeat was not active; [ ] = another dose, or the depositor's remark. Shown are actives, neighbours in structure and some others; about 17% of the full set was active somewhere. Calls come from the whole dose curve; as a rule, active = well fitted curve in the direction sought with a large enough effect; inconclusive = small, poorly fitted or top-dose-only effect, or another doubt; inactive = no such curve, though single readings can be large; an effect the other way counts as inactive or inconclusive. Potency is the fitted concentration of half-maximal effect.

SMILES	HepG2 viability	ATXN viability	TGFb SMAD3 inh	TDP1 cell noCPT	ATXN2 expr inh	TDP1 cell CPT
Cc1ccc(-n2c(=O)c3cccnc3n2CC(=O)Nc2ccc(C)cc2Cl)cc1	8.4%	i	4.4%	13µM*	-1.3%	?
Cc1ccccc1CN1CCC(n2nccc2NC(=O)CCCc2ccccc2)CC1	17.8µM*	i	-0.8%	?	·	?
CC(C)n1c(SCC(=O)NC2CC2)nnc1-c1ccco1	10.6%	i	8.3%	15.3%	0.4%	-4.9%
CCOC(=O)c1sc(Nc2nc3cc4c(cc3s2)OCO4)cc1C	-1.8%	i	-5.7%	-14.9%	58.7%	-1.3%
COCCNC(=O)C1=CC(c2ccc3c(c2)OCO3)=NS(=O)(=O)N1C	-1.1%	i	-12.1%	-16.3%	0.1%	0.0%
CCC(C)NC(=O)c1ccc2c(c1)N(Cc1ccccc1)C(=O)c1ccccc1S2(=O)=O (stereo not given)	0.7%	·	·	-19.6%	·	?
O=c1[nH]c2c(-c3nc(-c4ccc(F)cc4)cs3)c(O)cn2c2ccc(Br)cc12	-13.4%	·	41.2%	-9.6%	·	-24.7%
CCN(CC)c1ccc2cc(-c3nc4ccccc4n3C)c(=O)oc2c1	-11.7%	·	?	1.16µM*	23.2%	0.651µM*
COC(=O)C1CCCCN1Cc1ccc2c(c1)CN(C(=O)c1ccc(C)s1)CCO2 (stereo not given)	·	i	·	-24.7%	·	2.6%[9.04 µM]
CC(C)c1ccc(S(=O)(=O)N2CCN(CC(O)CN3CCOCC3)CC2)cc1 (stereo not given)	-3.7%	i	2.0%	-0.9%	5.3%	-22.8%
CC[n+]1c(/C=C(\C)Nc2ccccc2)sc2ccccc21	28.1%	i	6.1%	18.4µM*	?	10.3µM*
O/N=C(\c1ccccc1)c1nccc2ccccc12	3.9%	?	-1.9%	-22.1%	·	-1.6%
N#CC1=C(S)N(c2ccccc2)C(c2ccco2)NC1=O (stereo not given)	8.8%	?	-0.8%	-5.5%	-31.9%	0.7%
COC(=O)C(NC(=O)CC(C)C)(Nc1nc2c(s1)CCCC2)C(F)(F)F (stereo not given)	-21.7%	i	-6.9%	11.6µM*	9.5%	16.4µM*
O=C1CCCC2=C1C1(CCCC1)N=C(Nc1nc3ccccc3o1)N2	-12.0%	i	0.0%	·	4.8%	·
CCOC(=O)C1CCN(c2cc3c(cc2NC(=O)c2ccccc2Br)n(C)c(=O)n3C)CC1	-17.2%	i	-12.2%	18.4µM*	4.8%	?
Oc1ccc(-c2cnc3c(Nc4cccc(OC(F)(F)C(F)F)c4)nccn23)cc1	-14.5%	i	-18.5%	?	-29.5%	?
COc1ccccc1NC(=O)CC(=O)c1cccc([N+](=O)[O-])c1	4.2%	i	20.4%	-29.0%	-7.3%	9.5%
Cc1cc(C)cc(NC(=O)c2cccc(C(=O)Nc3cc(C)cc(C)c3)c2)c1	7.6%	i	3.3%	-27.9%	-1.4%	?
CC[n+]1c(/C=C(\C)SC)sc2ccccc21	-12.6%	i	-24.9%	8.2µM*	-23.6%	9.2µM*
Clc1ccc(CNc2ccc(CNc3ncn[nH]3)cc2)c(Cl)c1	-11.0%	?	-3.4%	?	-34.1%	-29.1%
CCOC(=O)C1(Cc2ccc(Cl)cc2)CCN(C(=O)CCc2cnccn2)CC1	0.7%	i	5.9%	-29.5%	-8.8%	-12.6%
CCn1c(SC)nnc1-c1c[nH]c2ccccc12	-13.3%	i	-1.1%	-25.5%	11.7%	-18.2%
Cc1oc2c(c1C(=O)Nc1ccc(Cl)cc1F)C1=NCCN1C=N2	-0.7%	i	14.3%	16.4µM*	-2.5%	-25.8%
CCN1C(=O)[C@H]2[C@@H](c3ccc(C(F)(F)F)cc3)N[C@]3(CCCN(Cc4ccc(C)cc4)C3=O)[C@H]2C1=O	-28.3%	?	-3.8%	16.4µM*	-6.1%	13µM*
SMILES	HepG2 viability	ATXN viability	TGFb SMAD3 inh	TDP1 cell noCPT	ATXN2 expr inh	TDP1 cell CPT
COc1ccc(-n2c(=S)[nH]c3cc(C(=O)N(C)Cc4ccccc4)ccc3c2=O)cc1	-1.9%	i	10.0%	?	-12.1%	-28.4%
NC1CCC(Nc2nc(Nc3ccc(C(=O)N4CCCCC4)cc3)c3ncn(-c4cccc(F)c4)c3n2)CC1 (stereo not given)	·	·	·	·	32.2%	·
CC(=O)Nc1ccc(-c2ccnc3c2CC(C(=O)NCCC(F)(F)F)O3)cc1 (stereo not given)	-2.9%	i	0.1%	14.6µM*	6.2%	13µM*
Cc1ccc(S(=O)(=O)NCCC(=O)N2CCN(c3cccc(Cl)c3)CC2)cc1C	0.7%	i	?	?	-30.3%	14.6µM*
Cc1ccc(S(=O)(=O)C(NC(=O)c2ccccc2)=C(Cl)Cl)cc1	-29.2%	?	-22.4%	13µM*	?	23.1µM*
CC(C)(C)c1cc(NC(=O)C2(C)CCN2C(=O)C2(c3ccccc3)CCCC2)no1 (stereo not given)	19.6%	i	0.3%	14.6µM*	-16.8%	14.6µM*
c1ccc(CNc2nc(NCc3cccs3)nc3ccsc23)cc1	-47.9%	?	?	11.6µM*	-6.9%	18.4µM*
COc1ccccc1N(C)S(=O)(=O)c1ccc(C)c(C(=O)Nc2nccs2)c1	2.3%	i	?	?	-2.0%	-5.1%
COC(=O)c1sccc1NC(=O)c1cc2c(s1)CCCC2	-17.2%	?	-6.1%	10.3µM*	43.0%	-19.2%
COc1cc(C#Cc2ccc3cc(CCO)oc(=O)c3c2)cc(OC)c1	-20.6%	i	-2.0%	18.4µM*	33.2%	?
CN(c1ccccc1)S(=O)(=O)c1cccc(NC(=O)CCNC(=O)c2ccc(Cl)cc2)c1	-15.9%	?	?	?	-27.2%	23.1µM*
C=CCNC(=O)C1CCC(CNc2nc(=S)[nH]c3ccccc23)CC1 (stereo not given)	0.6%	i	2.0%	-23.2%	·	-2.9%
COc1ccc(Cl)cc1NC(=O)CSc1cn(CC(=O)N2CCCCC2)c2ccccc12	-27.0%	·	0.0%	20.6µM*	·	20.6µM*
Cc1cc(C)c2cc(CN(CCN3CCCC3)C(=O)Nc3ccc(F)cc3)c(=O)[nH]c2c1	-37.1%	i	?	20.6µM*	-20.1%	14.6µM*
